Experimental data from the supplement of paper PMC13380429.

Tests used:
[1] = tested on: Vero E6 infected with SARS-CoV-2; assay: morphology score (similarity to uninfected cells); higher = more like uninfected cells; conditions: 24 h
[2] = tested on: Vero E6 infected with SARS-CoV-2; assay: SARS-CoV-2 infection rate relative to infected DMSO; higher = more infection, active = 60 or less; conditions: 24 h

SMILES | morphology score [1] | SARS-CoV-2 infection rate [2]
O=C1OCCN1/N=C/c1ccc([N+](=O)[O-])o1 [furazolidone] (10 µM) | 0.0225 | 102% (inactive)
Oc1c(Br)cc(Br)c2cccnc12 [broxyquinoline] (10 µM) | 0.015 | 104% (inactive)
C[C@@]1(O)[C@H](O)[C@@H](CO)O[C@H]1n1cnc2c(NC3CCCC3)nc(Cl)nc21 (10 µM) | 0.0826 | 102% (inactive)
O=C(O)c1cc(O)c2c3nc4ccccc4oc-3cc(=O)c2n1 [pirenoxine] (10 µM) | 0.0951 | 102% (inactive)
Cc1c(Cc2ccc3ccccc3n2)c2cc(F)ccc2n1CC(=O)O (10 µM) | 0.0108 | 102% (inactive)
C[C@@H]1CN([C@H]2CC[C@](C#N)(c3ccc(F)cc3)CC2)CC[C@]1(C(=O)O)c1ccccc1 [levocabastine] (10 µM) | -0.0824 | 112% (inactive)
CC1(C)CCC(C)(C)c2cc(C(=O)Nc3ccc(C(=O)O)cc3)ccc21 (10 µM) | -0.326 | 112% (inactive)
O=C(NCCCN1CCCCCC1)C(c1ccccc1)C1CCCCC1 (configuration not stated) (10 µM) | 0.404 | 75.5% (inactive)
NCc1cc(O)no1 [muscimol] (10 µM) | -0.00274 | 111% (inactive)
C=C(C)[C@@H]1CC[C@]2(C(=O)O)CC[C@]3(C)[C@H](CC[C@@H]4[C@@]5(C)CC[C@H](O)C(C)(C)[C@@H]5CC[C@]43C)[C@@H]12 [betulinic-acid] (10 µM) | 0.0296 | 108% (inactive)
COc1ccccc1OCC(O)COC(N)=O (configuration not stated) [methocarbamol] (10 µM) | 0.0924 | 100% (inactive)
